Laboratory results published in PubChem BioAssay AID652053 (Broad Institute, 2013).
In all, about 1,300 compounds went through this assay and about 930 (72%) were called active.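 How the source made its calls: active means fitted curve reaches 40% activation signal increase at or below the top valid tested concentration in every replicate test; inconclusive means replicate tests disagree in their calls; inactive means all replicate tests inactive, including effects opposite the expected signal rise.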 So high a share suggests a set chosen from earlier hits. The list is a sample of the results. Results with a measured potency or affinity are listed apart.

test: miR-122 inhibitors in Huh7 reporter cells, dose response, cell-based, Huh7 psiCHECK-miR122, Renilla luciferase, cherry-pick (AID 652053); conditions: 48 h; series mostly up to 35 µM

outcome, inactive:
C[C@H]1CN([C@@H](C)CO)C(=O)Cc2cc(NC(=O)Nc3cccc4ccccc34)ccc2O[C@@H]1CN(C)C(=O)NC1CCCCC1
CCC1(c2ccc(F)cc2)NC(=O)N(CC(=O)Nc2ccc(-c3nc4ccc(C)cc4s3)cc2)C1=O (stereo not given)
COC(=O)c1sccc1NC(=S)Nc1ccc(F)cc1
COc1ccc(CCNC(=O)COC(=O)Cn2cnc3ccccc3c2=O)cc1
Cc1ccc(Nc2nc(C(=O)NCc3ccco3)cs2)cc1
O=c1c2c(nc3nc(SCc4ccccc4)[nH]n13)CCC2
Cc1ccc(CSc2nnc(-c3cccnc3)o2)cc1
CN(C[C@H]1N[C@@H](CO)[C@H]1c1ccc(-c2cccc(F)c2)cc1)S(C)(=O)=O
C[C@H]1CN([C@@H](C)CO)C(=O)c2cccc(NS(=O)(=O)c3ccccc3)c2O[C@H]1CN(C)Cc1ccc(C(=O)Nc2ccccc2N)cc1
C[C@@H]1CN([C@H](C)CO)C(=O)c2cccc(NS(=O)(=O)c3ccccc3)c2O[C@H]1CN(C)Cc1ccc(C(=O)Nc2ccccc2N)cc1
CCCCC(O)(CCCC)C(=O)NN(C(=O)OC)c1ccccc1
COc1ccc(C(=O)N[C@H](C(=O)Nc2nc3ccccc3[nH]2)C(C)C)cc1
CC(=O)N1[C@H](CNC(=O)C2CC2)[C@H](c2ccc(-c3ccccc3)cc2)[C@@H]1CO
O=C(N/N=C/c1cccc(F)c1)c1csc2c1CCCC2
CN1c2ccc(-c3cccc(F)c3)cc2[C@H]2[C@H](CCN2C(=O)C2CC2)[C@H]1CO
CC(C)NC(=O)N1CC[C@@H]2[C@@H](CO)N(C)c3ccc(-c4cccc(F)c4)cc3[C@@H]21
CC(C)NC(=O)N1[C@H](CO)[C@@H]2c3ccccc3N(C(=O)c3ccccc3F)C[C@@H]21
O=C(NC[C@H]1N[C@H](CO)[C@H]1c1ccccc1)c1ccccc1F
C[C@@H]1CN([C@@H](C)CO)C(=O)c2cccc(NC(=O)C3CCOCC3)c2O[C@H]1CN(C)Cc1ccc2c(c1)OCO2
C[C@@H]1CN([C@H](C)CO)C(=O)c2cccc(NC(=O)C3CCOCC3)c2O[C@H]1CN(C)Cc1ccc2c(c1)OCO2
C[C@@H]1CN([C@H](C)CO)C(=O)c2cccc(NC(=O)C3CCOCC3)c2O[C@@H]1CN(C)Cc1ccc2c(c1)OCO2
C[C@@H]1CN([C@@H](C)CO)C(=O)c2cccc(NC(=O)C3CCOCC3)c2O[C@@H]1CN(C)Cc1ccc2c(c1)OCO2
Cc1c(C(=O)Nc2ccccn2)oc2ccccc12
Cc1ccccc1N(C(=O)CCCC(=O)Nc1ccccn1)C(C(=O)NC1CCCC1)c1ccc(O)cc1 (stereo not given)
O=C(NCCCN1CCN(Cc2ccccc2)CC1)c1nnc(Cc2c(F)cccc2Cl)o1
COC(=O)c1c(NC(C)=O)sc(Cc2ccccc2)c1C
O=C(Nc1ccccn1)c1cccc(S(=O)(=O)N2CCOCC2)c1
CCC(=O)N1[C@H](CNC(=O)COC)[C@@H](c2ccc(-c3ccccc3)cc2)[C@@H]1CO
Cc1ccc(S(=O)(=O)NCCC(=O)Oc2ccc3ccc(=O)oc3c2)cc1
Cc1ccc2[nH]c(CNC(=O)C3CCCCC3)cc2c1
C[C@@H]1CN([C@@H](C)CO)C(=O)Cc2cc(NC(=O)Nc3cccc4ccccc34)ccc2O[C@H]1CN(C)C(=O)NC1CCCCC1
COc1ccc(/C=N/NC(=O)COc2ccccc2-c2ccccc2)cc1
Cc1ccc(OCC(=O)Nc2cccc3c2CCCC3)cc1C
CCOc1ccc(N2C(=O)Nc3ccccc3C2(O)C(=O)NCc2ccc3c(c2)OCO3)cc1 (stereo not given)
Cc1cc(Cl)c(S(=O)(=O)N2CCCCCC2)cc1OCC(=O)NC1CCCCC1
c1ccc(CSc2nnc(-c3cccnc3)o2)cc1
C=CC(C)n1c(Br)nc2c1c(=O)[nH]c(=O)n2C (stereo not given)
CS(=O)(=O)N(CC(=O)Nc1cccc(F)c1)c1cccc([N+](=O)[O-])c1
Cc1c(-c2ccccc2)cn2c1-c1ccc(C)n1CC2
O=C(CN1CCOCC1)Nc1cc(Cl)ccc1Cl
CCn1c(CCNC(=O)c2ccc(OC)cc2)nnc1SCC(=O)Nc1ccccc1F
COc1cc(OC)c(-c2nc3cnccc3n2C)cc1OC
CCOC(=O)c1[nH]c2c(c1C)C(=O)CC(c1ccco1)C2 (stereo not given)
COC(=O)c1[nH]c2c(c1C)C(=O)CC(c1ccccc1)C2 (stereo not given)
CCC(=O)N1[C@H](CO)[C@H](c2ccccc2)[C@@H]1CN(CC)C(=O)c1cccc(F)c1
Cc1ccc(NCc2nnc(SCC(=O)Nc3ccccc3)n2CC2CCCO2)c(C)c1 (stereo not given)
CC1CCN(C(=S)c2ccc(O)cc2)CC1
CC1CCN(S(=O)(=O)c2ccc(NC(=O)Cc3cccs3)cc2)CC1
COCC(=O)Nc1ccc2c(c1)[C@@H]1C[C@H](CC(=O)NCc3ccccc3)O[C@H](CO)[C@@H]1O2
O=C(C[C@@H]1C[C@H]2c3cc(NS(=O)(=O)c4ccc(F)cc4)ccc3O[C@H]2[C@H](CO)O1)NCc1ccc(Oc2ccccc2)cc1
COc1ccc(NC(=O)Nc2ccc3c(c2)CC(=O)N([C@@H](C)CO)C[C@@H](C)[C@@H](CN(C)C(=O)NC(C)C)O3)cc1
COc1ccc(NC(=O)Nc2ccc3c(c2)CC(=O)N([C@@H](C)CO)C[C@@H](C)[C@H](CN(C)C(=O)NC(C)C)O3)cc1
C[C@@H]1CN([C@@H](C)CO)C(=O)c2cc(N(C)C)ccc2O[C@@H]1CN(C)C(=O)Nc1ccc(F)cc1
CC(=O)c1cccc(OCC(=O)Nc2ccccc2N2CCOCC2)c1
COCCCn1c(=O)/c(=C\c2ccccc2OC(F)F)s/c1=C(/C#N)C(N)=O
Cc1cc(C)c(C)c(S(=O)(=O)Nc2ccc(OCC(=O)O)cc2)c1C
Cc1cc(O)c(C(C)C)cc1N=Nc1ccccc1C(=O)O
Cc1ccc(C)c(S(=O)(=O)Nc2ccc(O)c3ccccc23)c1
C=CCn1cc(C(=O)N2CCc3ccccc3C2)c(=O)c2cc(S(=O)(=O)N(CC)CC)ccc21
CC(=O)c1cccc(NC(=O)C(C)N2CCc3ccccc3C2)c1 (stereo not given)
Cc1ccc(C(=O)Oc2ccc(C(=S)N3CCOCC3)cc2)cc1
Cc1ccc(CN2C(=O)C(C)(C)Oc3ccc(C(=O)N4CCCCC4)cc32)cc1
CCc1cccc(NC(=O)Cc2cn(C)c3ccccc23)c1
CCc1ccc(NC(=O)CN2CCc3ccccc3C2)cc1
Cc1noc(C)c1NC(=O)Nc1ccc2c(c1)CC(=O)N([C@@H](C)CO)C[C@H](C)[C@@H](CN(C)Cc1ccc(Cl)c(Cl)c1)O2
